{"source": "PubChem BioAssay AID504332", "about": "(National Center for Advancing Translational Sciences (NCATS), 2011)", "note": "About 31,000 (8.9%) of roughly 350,000 compounds were called active. Roughly 15% stayed inconclusive and do not appear here. This is one part of a sample in which actives are shown more often than they occur. Calls come from the whole dose curve; as a rule, active = well fitted inhibition curve with a large enough effect; inconclusive = small, poorly fitted or top-dose-only effect; inactive = no such curve, though single readings can be large or run the other way."}
{"molecular_target": "Histone-lysine N-methyltransferase EHMT2 (Homo sapiens) (UniProt Q96KQ7)", "sequence (Q96KQ7 913-1193 limits assumed)": "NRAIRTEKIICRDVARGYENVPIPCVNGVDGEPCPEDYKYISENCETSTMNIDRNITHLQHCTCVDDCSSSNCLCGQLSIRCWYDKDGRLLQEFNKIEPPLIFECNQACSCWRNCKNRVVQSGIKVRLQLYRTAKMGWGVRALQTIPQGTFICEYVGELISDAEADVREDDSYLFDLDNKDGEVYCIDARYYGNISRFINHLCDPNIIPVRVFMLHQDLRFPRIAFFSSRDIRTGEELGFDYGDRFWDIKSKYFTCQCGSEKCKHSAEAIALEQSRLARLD", "assay": "qHTS Assay for Inhibitors of Histone Lysine Methyltransferase G9a; note: nearly all actives have a fitted effect of over 75% in size; note: potency is the fitted concentration of half-maximal effect; for activity, negative = inhibition: % is set by controls: 0 for no effect and ±100 for the full control effect", "conditions": "G9a H3K9 monomethylation, AlphaScreen, 2 h; series mostly up to 59 µM; activity, negative = inhibition: at the top concentration", "procedure,_shortened": "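Signal arises when biotinylated H3K9 peptide, once monomethylated, bridges streptavidin donor and antibody-captured acceptor beads. Enzyme at 20 nM was preincubated 15 min with test compounds; peptide 500 nM and SAM 20 uM then reacted for 2 h.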"}
{"compound": "Cc1cc(C)cc(NC(=O)C(c2ccccc2)N2CCN(CC(=O)N3CCCC3)CC2)c1", "note": "(centres undefined)", "Potency": "50.1 µM (active)"}
{"compound": "O=C(NN=C1CCC(=NNC(=O)c2cccnc2)CC1)c1cccnc1", "Potency": "17.8 µM (active)"}
{"compound": "CCCCn1c(N)c(N(CC(C)C)C(=O)c2cnc(C)cn2)c(=O)[nH]c1=O", "activity, negative = inhibition": "-29.2% [at 102 µM] (inactive)"}
{"compound": "O=C(CCNC(=O)c1ccc(Br)cc1)NCC(c1ccco1)N1CCCCC1", "note": "(centres undefined)", "activity, negative = inhibition": "19.9% [at 12.7 µM] (inactive)"}
{"compound": "CCc1noc(C)c1C(=O)Nc1nc(-c2ccccc2)cs1", "activity, negative = inhibition": "-39.9% [at 102 µM] (inactive)"}
{"compound": "Cc1ccc(NC(=O)c2cc(S(=O)(=O)NCCC3=CCCCC3)ccc2F)cc1C", "activity, negative = inhibition": "11.5% (inactive)"}
{"compound": "C/C(=N\\NC(=O)Cc1ccccc1[N+](=O)[O-])c1cccnc1", "activity, negative = inhibition": "79.8% [at 102 µM] (inactive)"}
{"compound": "CC(C)(C)N1C(=O)[C@H]2[C@@H](c3ccc(Br)cc3)N3C(=O)N(c4cccc(Cl)c4)C(=O)[C@@]3(C)[C@H]2C1=O", "activity, negative = inhibition": "-8.49% [at 2.33 µM] (inactive)"}
{"compound": "COc1ccc(/C=N/NC(=O)c2ccc(Cl)cc2)cc1COC(C)=O", "activity, negative = inhibition": "-4.32% (inactive)"}
{"compound": "Cc1ccc(S(=O)(=O)N2CCN(C(=O)Cc3sc(C)nc3-c3ccc(F)cc3)CC2)c(C)c1", "activity, negative = inhibition": "-43.6% [at 102 µM] (inactive)"}
{"compound": "O=C(NCc1cccnc1)C(=O)NCC(c1cccnc1)N1CCN(c2ccccc2)CC1", "note": "(centres undefined)", "activity, negative = inhibition": "4.02% (inactive)"}
{"compound": "C=CCN1C(=O)C(Cc2ccc(OCC)cc2)SC1=Nc1ccc(C(=O)O)cc1", "note": "(centres undefined)", "activity, negative = inhibition": "10.2% (inactive)"}
{"compound": "COc1cc2ccccc2cc1C(=O)Nc1ccc(N2CCOCC2)cc1", "activity, negative = inhibition": "-2.84% [at 102 µM] (inactive)"}
{"compound": "O=C(CN1CCN(c2ccc(F)cc2)CC1)Nc1cccc(C(F)(F)F)c1", "Potency": "50.1 µM (active)"}
{"compound": "Cc1ccnc(NS(=O)(=O)c2ccc(NC(=O)c3oc4ccc(F)cc4c3C)cc2)n1", "activity, negative = inhibition": "6.53% [at 0.501 µM] (inactive)"}
{"compound": "CN(CC(=O)Nc1cccc(F)c1)C(=O)C1=COCCO1", "activity, negative = inhibition": "4.45% [at 102 µM] (inactive)"}
{"compound": "Cc1ccc(CCNC(=O)Cn2c(-c3cccs3)cc3cc(F)ccc32)cc1", "activity, negative = inhibition": "1.67% (inactive)"}
{"compound": "Cc1ccc(Cl)cc1NC(=O)CSc1nccn1C", "activity, negative = inhibition": "-2.21% (inactive)"}
{"compound": "O=C(O)c1ccccc1C(=O)NC1=NN(c2ccccc2)CC1", "Potency": "39.8 µM (active)"}
{"compound": "COc1ccccc1C(=O)NCCn1cc(SCc2ccccc2Cl)c2ccccc21", "activity, negative = inhibition": "-3.42% (inactive)"}
{"compound": "CN1CCN(CC(=O)Nc2sc3c(c2C#N)CCC(C(C)(C)C)C3)CC1", "note": "(centres undefined)", "activity, negative = inhibition": "2.75% [at 12.7 µM] (inactive)"}
{"compound": "O=C(Nc1ccccn1)C1CCN(S(=O)(=O)c2ccccc2)CC1", "activity, negative = inhibition": "-10.1% [at 12.7 µM] (inactive)"}
{"compound": "Cc1ccccc1Nc1nn2c(=O)c3ccc(C(=O)NCCc4ccc(Cl)cc4)cc3nc2s1", "activity, negative = inhibition": "-4.26% (inactive)"}
{"compound": "CC1(C)Oc2ccc3ccc(=O)oc3c2/C(=C/NCCO)C1=O", "Potency": "35.5 µM (active)"}
{"compound": "O=C(CNC(=O)c1ccccc1F)c1ccc(Br)cc1", "activity, negative = inhibition": "-6.35% [at 102 µM] (inactive)"}
{"compound": "COc1ccc(Cl)cc1C(=O)NNC(=S)NC1CCCC1", "activity, negative = inhibition": "16.1% [at 102 µM] (inactive)"}
{"compound": "C/C(=N\\NC(=S)NCc1ccccc1)c1ccc(Cl)cc1", "activity, negative = inhibition": "9.66% (inactive)"}
{"compound": "Cc1cc(OC(C)C(=O)Nc2sc3c(c2C(N)=O)CCCC3)ccc1Cl", "note": "(centres undefined)", "activity, negative = inhibition": "4.83% (inactive)"}
{"compound": "CNC(=S)NNC(=O)c1cccn(Cc2ccccc2)c1=O", "activity, negative = inhibition": "9.83% [at 102 µM] (inactive)"}
{"compound": "COc1ccc(Cl)cc1C(=O)OCC(=O)NCc1cccs1", "activity, negative = inhibition": "5.04% (inactive)"}
{"compound": "COc1cccc(CNCCc2c[nH]c3ccccc23)c1OCc1ccccc1F", "Potency": "44.7 µM (active)"}
{"compound": "Cn1c(=N)n(CC(O)c2ccccc2)c2ccccc21", "note": "(centres undefined)", "activity, negative = inhibition": "9.45% (inactive)"}
{"compound": "COc1ccc(Cn2cc(C(=O)c3ccc(C)cc3)c(=O)c3cc(OC)c(OC)cc32)cc1", "activity, negative = inhibition": "-4.14% (inactive)"}
{"compound": "CCN1C(=O)c2ccccc2S(=O)c2ccc(C(=O)NCc3ccc(F)cc3)cc21", "note": "(centres undefined)", "activity, negative = inhibition": "5.23% (inactive)"}
{"compound": "CC(C)=CCCC(C)CN1CCC(n2nccc2NC(=O)c2ccccc2)CC1", "note": "(centres undefined)", "activity, negative = inhibition": "12.5% [at 102 µM] (inactive)"}
{"compound": "Cn1nnnc1SCC(=O)NNC(=O)c1ccc(Br)cc1", "activity, negative = inhibition": "1.14% [at 102 µM] (inactive)"}
{"compound": "Brc1ccc(CN2CC[C@H]3C=CCc4cccc(c43)C2)cc1", "activity, negative = inhibition": "12.2% [at 2.33 µM] (inactive)"}
{"compound": "Cc1ccccc1Nc1nc(N)nc(CN2CCN(c3ccccn3)CC2)n1", "activity, negative = inhibition": "-45.5% [at 12.7 µM] (inactive)"}
{"compound": "Cn1c(=O)c2c(nc(NCCNC(=O)c3ccco3)n2Cc2ccccc2F)n(C)c1=O", "activity, negative = inhibition": "41.2% [at 102 µM] (inactive)"}
{"compound": "CCOc1ccc(NC(=O)c2ccc(NC(=O)COC(=O)c3ccc(NC(=O)CC#N)cc3)cc2)cc1", "activity, negative = inhibition": "12.7% [at 2.33 µM] (inactive)"}
{"compound": "CCNC(=O)N1CCN(S(=O)(=O)c2ccc3c(c2)OCCCO3)CC1", "activity, negative = inhibition": "-26.7% [at 2.33 µM] (inactive)"}
{"compound": "CC1CCCCC1NC(=O)COC(=O)Cc1ccc(Cl)cc1", "note": "(centres undefined)", "activity, negative = inhibition": "-8.06% (inactive)"}
{"compound": "CCOc1ccccc1NC(=O)CN1CCN(S(=O)(=O)c2ccc(Br)cc2)CC1", "activity, negative = inhibition": "-10.2% (inactive)"}
{"compound": "Cc1cc2[nH]ncc2cc1NC(=S)NC(=O)c1ccccc1", "activity, negative = inhibition": "12.2% (inactive)"}
{"compound": "O=C(O)CC/C(=C\\c1cc2c(cc1Br)OCO2)c1nc2ccccc2s1", "Potency": "35.5 µM (active)"}
{"compound": "CCc1ccc(S(=O)(=O)c2nnn3c2nc(N2CCN(CC)CC2)c2sccc23)cc1", "activity, negative = inhibition": "-45.5% (inactive)"}
{"compound": "CCOc1ccc2[nH]c(=O)c(CN(Cc3nnnn3Cc3ccccc3)CC3CCCO3)cc2c1", "note": "(centres undefined)", "activity, negative = inhibition": "-25.1% [at 102 µM] (inactive)"}
{"compound": "CC1(C)CC(=O)C=C(c2ccc(Cl)c(C(F)(F)F)c2)C1", "activity, negative = inhibition": "-9.47% [at 0.501 µM] (inactive)"}
{"compound": "CCc1nnc2c3ccccc3nc(N3CCN(c4ccc(C)cc4C)CC3)n12", "activity, negative = inhibition": "-5.99% (inactive)"}
{"compound": "COc1ccccc1Nc1nc(N)nc(N)c1S(=O)(=O)c1ccccc1", "Potency": "inactive"}
{"compound": "S=c1ccc2ccccc2[nH]1", "Potency": "4.47 µM (active)"}
{"compound": "CNc1nnc(-c2ccco2)s1", "activity, negative = inhibition": "6.5% [at 102 µM] (inactive)"}
{"compound": "Cc1cc(OC(=O)c2ccccc2)c([N+](=O)[O-])c(=O)[nH]1", "activity, negative = inhibition": "-32.9% [at 102 µM] (inactive)"}
{"compound": "C=CCN(CC=C)CCOc1ccccc1[N+](=O)[O-]", "Potency": "17.8 µM (active)"}
{"compound": "C/C(=C/c1ccccc1)C(=O)N1CCN(c2ccccc2)CC1", "activity, negative = inhibition": "-3.56% [at 102 µM] (inactive)"}
{"compound": "COc1ccc(C=Nc2cccc3ncccc23)cc1", "activity, negative = inhibition": "-38.4% [at 102 µM] (inactive)"}
{"compound": "O=C(N/N=C/c1cccc(OCc2ccccc2)c1)c1ccc(Br)o1", "activity, negative = inhibition": "-46.5% [at 102 µM] (inactive)"}
{"compound": "CCOC(=O)c1sc(NC(=O)/C=C/c2ccc(C(C)C)cc2)c(C(=O)OCC)c1C", "activity, negative = inhibition": "3.39% (inactive)"}
{"compound": "Cc1cccc(Cn2c(SCCO)nc3c2c(=O)n(C)c(=O)n3C)c1", "activity, negative = inhibition": "-2.49% [at 102 µM] (inactive)"}
{"compound": "CCOC(=O)c1sc(=S)n2c1[nH]c(=O)c1ccc(C(=O)OC)cc12", "Potency": "7.94 µM (active)"}
{"compound": "Cc1ccc(CS(=O)(=O)c2ncc(Cl)c(C(=O)Nc3nnc(C)s3)n2)cc1", "Potency": "14.1 µM (active)"}
{"compound": "CCc1ccc(NC(=O)c2cc(S(=O)(=O)NC3CCCCCC3)ccc2F)cc1", "activity, negative = inhibition": "13.9% (inactive)"}
{"compound": "COC(=O)COc1ccc2c(c1C)O/C(=C\\c1ccco1)C2=O", "Potency": "8.91 µM (active)"}
{"compound": "N#Cc1ccccc1S(=O)(=O)N1CCN(Cc2c(O)ccc3ccccc23)CC1", "activity, negative = inhibition": "-0.103% [at 2.33 µM] (inactive)"}
